Candida biofilm – kills Candida albicans biofilms | C. albicans biofilm + clotrimazole, Alamar Blue | 85,000 compounds, 0.14% hits | AID 834 | inhibition, % at 6 µM;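 active means inhibition above 20%; inactive means inhibition below 20%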;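 further: preformed 24 hr biofilms exposed to compound for 48 hr; 0% = biofilm without compound and 100% = blank killed by clotrimazole plus chlorhexidine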
sEH activator – soluble epoxide hydrolase (human) activation; P34913; purified human sEH enzymatic activity, activator screen; activation, % at 2 µM; 91,000 compounds, 0.04% hits; in the data active means activation above about 37%
Target sequence (P34913 whole entry, looked up): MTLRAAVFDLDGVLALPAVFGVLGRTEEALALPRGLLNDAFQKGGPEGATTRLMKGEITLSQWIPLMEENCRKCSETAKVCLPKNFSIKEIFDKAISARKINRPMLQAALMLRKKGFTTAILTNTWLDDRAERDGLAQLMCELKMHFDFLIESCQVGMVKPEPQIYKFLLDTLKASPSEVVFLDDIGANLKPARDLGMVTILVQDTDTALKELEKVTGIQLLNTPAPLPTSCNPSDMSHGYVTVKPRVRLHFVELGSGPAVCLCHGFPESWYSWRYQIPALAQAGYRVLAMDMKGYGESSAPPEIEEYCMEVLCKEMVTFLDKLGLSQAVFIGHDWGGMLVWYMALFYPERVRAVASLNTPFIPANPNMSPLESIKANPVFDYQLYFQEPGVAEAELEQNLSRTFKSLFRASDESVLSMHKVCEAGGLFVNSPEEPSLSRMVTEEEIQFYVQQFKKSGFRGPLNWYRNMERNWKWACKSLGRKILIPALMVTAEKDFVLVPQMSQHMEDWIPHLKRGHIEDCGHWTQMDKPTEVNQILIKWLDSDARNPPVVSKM
sEH inhibitor – inhibitors of human soluble epoxide hydrolase. P34913. recombinant human sEH enzymatic activity assay. inhibition, % at 2 µM. 91,000 compounds, 0.34% hits. AID 707; in the data active means inhibition above about 80%
MRP1 act – activators of MRP-1; viability increase, % at 10 µM; 140,000 compounds, 0.61% hits; H69AR cells + doxorubicin, viability rescue, CellTiter-Glo;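 active means viability gain under doxorubicin at or above a set limit, the compound median plus 3 SD, cut at about 4.7% in these data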;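 further: MRP-1 overexpressing cells given doxorubicin 25 µM after compound pretreatment; 18-22 h compound pretreatment then 72 h with doxorubicin before readout; 0% = doxorubicin-only wells and 100% = vehicle-treated cells without doxorubicin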
MRP reversal – reverses drug resistance mediated by MRP | H69AR cells + 2 uM doxorubicin, CellTiter-Glo, 72 h | differential viability (reversal), % at 10 µM | 85,000 compounds, 0.04% hits;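 active means viability drop by adding the cancer drug above about 55%, with treated viability meeting a 40% cutoff, limit read from the data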;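 further: viability without doxorubicin minus viability with 2 µM doxorubicin for each compound; larger differential means the compound sensitizes cells more to doxorubicin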
An asterisk follows results filed as active; . = no result given. Only some compounds are listed: those with a hit (about 0.87% of all), similar ones and a draw of the others.

SMILES | Candida biofilm | sEH activator | sEH inhibitor | MRP1 act | MRP reversal
O=C(CSCc1ccc(F)cc1)Nc1ccccc1 | . | -4 | 3 | -1 | .
Cc1ccc(-c2nc3cccnc3s2)cc1NC(=O)C1c2ccccc2Oc2ccccc21 | . | . | . | -4 | .
CSc1nnc(C)c(=O)n1COC(=O)c1ccc(S(=O)(=O)N2CCCC2)cc1 | . | . | . | 1 | .
Cc1nc(NC(=O)c2ccc(Cl)cc2)sc1-c1csc(Nc2cccc(F)c2)n1 | . | -53 | 52 | -4 | .
Cc1ccc(NC(=O)Cc2csc(-c3ccccc3)n2)cc1F | . | . | . | 5.1* | .
CC1(C)O[C@@H]2C[C@H]3[C@@H]4C[C@H](F)C5=CC(=O)C=C[C@]5(C)[C@@]4(F)[C@@H](O)C[C@]3(C)[C@]2(C(=O)CO)O1 | 4 | . | . | 4 | 4
COc1cccc(Cn2nnc(C(=O)NCc3ccc(F)cc3)c2N)c1 | 15 | . | . | 4.8* | 7
Cc1ccc(NC(=O)CSc2nc(O)cc(=O)n2C)cc1 | 7 | . | . | 8.5* | -9
Cc1ccc(NC(=O)CSc2nnc(C)n2-c2ccccc2)cc1 | 3 | 4 | 1 | 6.8* | 1
O=C(COc1nsnc1N1CCOCC1)N/N=C/c1ccccc1O | . | . | . | 5.5* | .
Cc1ccc(NC(=O)CN(C)S(=O)(=O)c2cccc3cccnc23)cc1 | 23* | -2 | 2 | -1 | 0
CCOc1cc(/C=N/NC(=O)CN2CCCCC2)ccc1OCc1cccc(Cl)c1 | . | . | . | -3 | .
CCN(CCO)Cc1csc2ccc(C(C)(C)C)cc12 | . | . | . | -4 | .
Cc1nc(=O)c(-c2ccccc2)c(C)n1-c1ccc(O)cc1 | 2 | -5 | 5 | 5.3* | 3
O=C(NCc1ccc(F)cc1)C(=O)NCC1OCCN1C(=O)c1cccs1 (stereo not given) | . | . | . | 5.3* | .
Cn1c(CC(=O)Nc2ccccc2C(F)(F)F)c(Sc2ccccc2)c2ccccc21 | . | . | . | -2 | .
CCN(CC)C(=S)SCC(=O)Nc1nc(-c2ccccc2)c(-c2ccccc2)o1 | . | . | . | -3 | .
CC(=O)OCC(=O)[C@@]12OC3(CCCC3)O[C@@H]1C[C@H]1[C@@H]3CCC4=CC(=O)C=C[C@]4(C)[C@@]3(F)[C@@H](O)C[C@@]12C | 2 | . | . | -1 | 3
NC(=O)COC(=O)CN1C(=O)C2CCCCC2C1=O (stereo not given) | . | . | . | -1 | .
COC(=O)c1ccc(COc2cc(O)c3c(c2)OC(C)(C)CC3=O)cc1 | 2 | 0 | 2 | 6.1* | 6
O=C(O)CCc1nn2c3ccccc3nc2n(CCN2CCCCC2)c1=O | -2 | 57* | -54 | -2 | -11
Cc1ccc(S(=O)(=O)NC(N)=NCCc2ccc(Cl)cc2)cc1C | . | . | . | -2 | .
Cc1ccc(NC(=O)N(Cc2ccc3c(c2)OCO3)Cc2cc3cc4c(cc3[nH]c2=O)OCCO4)cc1 | 0 | 2 | -2 | -4 | 55*
CN(C)/C=N/c1ncc(C(=O)c2ccc3ccccc3c2)s1 | . | 48* | -49 | -4 | .
CCOC(=O)c1c(-c2cccs2)csc1NC(=O)CSc1ncn[nH]1 | 3 | 2 | -4 | 6.0* | -2
SMILES | Candida biofilm | sEH activator | sEH inhibitor | MRP1 act | MRP reversal
COc1cccc(NC(=O)c2oc3ccccc3c2NC(=O)C(C)(C)C)c1 | 0 | 6 | -4 | 3 | -2
O=C(CSc1nnc(-c2ccccc2)n1-c1ccc(Cl)cc1)N/N=C/c1ccco1 | . | . | . | 5.2* | .
CN(C)c1ccc(NC(=O)CSc2nnc(-c3cccs3)n2Cc2ccco2)cc1 | -3 | 10 | -10 | 0 | -9
C=CCn1c(CNc2ccccc2)nnc1SCC(=O)N/N=C/c1ccccc1O | . | -4 | 6 | 5.3* | .
O=C(NCc1ccccn1)c1cc(-c2ccc(-c3ccccc3)cc2)nc2ccccc12 | . | . | . | 5.5* | .
O=C(Nc1nc(-c2cccc([N+](=O)[O-])c2)cs1)C(c1ccccc1)c1ccccc1 | . | 2 | 1 | 8.9* | .
O=C(Nc1nc(-c2ccc(Cl)cc2)cs1)NC1CCCCC1 | . | . | . | 1 | .
Cc1ccc(NC(=O)c2noc3c2CCc2ccccc2-3)cc1 | 7 | 11 | -11 | -1 | -16
CCOC(=O)c1ccc(-n2c(C)nc3c(cnn3-c3ccc(Cl)cc3)c2=O)cc1 | 34* | -2 | 2 | 0 | 12
Cc1cccc2cc(CN(Cc3ccco3)S(=O)(=O)c3ccc4c(c3)OCCO4)c(=O)[nH]c12 | 1 | 6 | -8 | 11* | 5
Cc1nnc2n(Cc3ccccc3)c(=O)c3c4c(sc3n12)CN(Cc1ccccc1)CC4 | -5 | . | . | . | 25
CCCCc1ccc(-c2nc(-c3ccncc3)no2)cc1 | 8 | . | . | 4 | 10
CC(=O)N1CC[n+]2c(-c3ccc(Cl)cc3Cl)csc21 | . | . | . | -3 | .
CC(C)CCNC(=O)c1ccc(Cl)c(NC(=O)Cc2ccccc2)c1 | . | . | . | -4 | .
O=C(COC(=O)c1c(Cl)cccc1Cl)Nc1cc(Cl)ccc1Oc1ccccc1 | . | . | . | 6.6* | .
O=C(CN1CCCCCC1)N1c2ccccc2C=Cc2ccccc21 | -1 | -14 | 12 | 0 | -1
COc1ccc(C(=O)NCC(c2cccnc2)N2CCN(c3ccccc3OC)CC2)cc1OC (stereo not given) | 24* | 16 | -15 | -2 | 11
CC1(C)O[C@@H]2C[C@H]3[C@@H]4CCC5=CC(=O)C=C[C@]5(C)[C@@]4(F)[C@@H](O)C[C@]3(C)[C@]2(C(=O)CO)O1 | 8 | . | . | 7.2* | -14
NC(=O)c1cnn(Cc2ccc(Cl)cc2)c1N | . | 12 | -10 | -1 | .
CCOC(=O)c1sc(NC(=O)Nc2ccc(Cl)cc2)cc1C | . | -92 | 92* | -4 | .
Cc1ccc(NS(=O)(=O)c2cc(C(=O)Nc3cccc(N(C)S(C)(=O)=O)c3)ccc2C)c(C)c1 | . | . | . | 0 | .
NC(=O)NCCC1=CCCCC1 | . | 1 | 0 | -1 | .
N#Cc1ccc(N2C(=O)[C@@H]3C(C(=O)c4ccc5ccccc5n4)=NN[C@@H]3C2=O)cc1 | . | . | . | 9.3* | .
C=C(C)C(=O)NC1=NN(c2ccccc2)C(=O)C1 | . | . | . | 6.0* | .
CC(C)(C)c1ccc(OCC(=O)N/N=C/c2ccc(N3CCOCC3)cc2)cc1 | . | . | . | -3 | .
SMILES | Candida biofilm | sEH activator | sEH inhibitor | MRP1 act | MRP reversal
O=C1CC(c2ccccc2)c2cc(O)ccc2O1 (stereo not given) | . | . | . | 5.1* | .
CCOCCCNC(=S)N1C2CCC1CC(NC(=O)NC13CC4CC(CC(C4)C1)C3)C2 (stereo not given) | . | -74 | 74 | -1 | .
CCOc1ccccc1NC(=S)/C(=C(\[O-])c1ccc2c(c1)OCCO2)[n+]1ccc(CC)cc1 | . | -3 | 4 | -3 | .
COc1ccc(CC(=O)NNC(=O)CSc2nnc(Cc3ccc(OC)cc3)n2-c2ccccc2)cc1 | . | . | . | 2 | .
Cc1ccc2c(c1)N(C(=O)c1ccco1)C(C)(C)c1ssc(=S)c1-2 | 64* | 5 | -9 | 2 | 23
O=c1c2sccc2n(Cc2cccc(F)c2)c(=O)n1-c1ccc(F)cc1 | . | . | . | -1 | .
O=C(CSc1cn(CCNC(=O)c2ccccc2)c2ccccc12)NCc1ccco1 | 22* | . | . | -5 | 5

Compound activity: PubChem BioAssay, several laboratories
